Screening data as filed in PubChem.
This is a sample that favours compounds with a hit; in the whole collection about 2.2% have one here.
GC-A act: GC-A (human) enzyme activation; P16066; HEK293 GC-A cells, cGMP TR-FRET, EC30 ANP; 0% at EC30 ANP, 100% saturating ANP; activation, % at 10 µM; 370,000 compounds, 0.14% hits; AID 1671463; in the data active = activation above about 40%
KLK7 zymogen act: activators of human kallikrein-7 zymogen. activation, % at 7 µM. purified proKLK7, EDANS-DABCYL substrate fluorescence; 100% is mature enzyme control, 0% vehicle. 370,000 compounds, 0.9% hits;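 active = activation above the mean of all tested compounds plus 3 SD, computed per campaign excluding outliers beyond control limits, cut at about 13% in these data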
Target sequence (P49862 whole entry, looked up): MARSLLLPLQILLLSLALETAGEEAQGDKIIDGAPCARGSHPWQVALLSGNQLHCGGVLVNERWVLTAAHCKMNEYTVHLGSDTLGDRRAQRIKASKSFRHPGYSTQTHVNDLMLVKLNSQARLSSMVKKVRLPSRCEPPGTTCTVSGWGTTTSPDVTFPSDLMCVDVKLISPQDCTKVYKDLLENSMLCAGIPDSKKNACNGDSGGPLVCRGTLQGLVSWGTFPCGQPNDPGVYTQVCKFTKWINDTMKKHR
ADAM10 inh: inhibits human ADAM10; recombinant ADAM10, EDANS/DABCYL FRET peptide cleavage, 3 h; inhibition, % at 7 µM; 370,000 compounds, 0.62% hits; AID 720582;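 active = inhibition above a per-campaign cutoff equal to the mean of compounds falling between control-based bounds plus 3 SD, cut at about 20% in these data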;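 note: 0% = DMSO wells while the 100% control is not disclosed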
NPR2 activator: GC-B (human) receptor activation; P20594; HEK293-GC-B cells, CNP EC30, cGMP TR-FRET; 0% at EC30 CNP, 100% saturating CNP; activation, % at 10 µM; 370,000 compounds, 0.11% hits; AID 1920062;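 active = activation at 10 µM reaching about 35% in either raw or pattern-adjusted values, limit read from the data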
ADAM17 inh: ADAM17 inhibition, QFRET primary screen. recombinant ADAM17, EDANS/DABCYL FRET peptide cleavage. P78536. 370,000 compounds, 0.83% hits. inhibition, % at 6.95 µM. AID 720648;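 active = inhibition above the mean of compounds lying between control limits plus 3 SD, set per campaign, cut at about 8.5% in these data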;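 note: 0% = DMSO-only wells as the low control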
KLK7 act conf: proKLK7 activation, confirmation; shares compounds with KLK7 zymogen act; purified proKLK7, EDANS-DABCYL substrate fluorescence; scaled: vehicle 0, mature enzyme 100; activation, % at 7 µM; 3,200 compounds, 68% hits; AID 686949;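 active = activation, as change over the incubation, above the mean of all tested compounds plus 3 SD, cut at about 13% in these data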
EDANS-DABCYL int: counter-screen for kallikrein-7 activators: EDANS-DABCYL optical interference; shares compounds with KLK7 zymogen act; EDANS-DABCYL substrate fluorescence interference, no enzyme, 4 h; solvent 0%, active enzyme control 100%; activation, % at 7 µM; 3,200 compounds, 80% hits; AID 686952;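 active = activation above the all-compound mean plus 3 SD, ignoring values outside control-based bounds, cut at about 4.8% in these data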;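 note: value is the 4 h activation minus the activation read at time zero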
EDANS interf: optically interferes with EDANS-DABCYL fluorescence, kallikrein-7 activator counter-screen; 250 compounds, 20% hits; EDANS-DABCYL peptide fluorescence interference, no enzyme; AID 720493; shares compounds with KLK7 zymogen act; EC50, µM;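 active = compounds that raise the fluorescence signal in this interference counterscreen, with EC50 at or below 10 µM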;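 note: intact quenched peptide substrate alone read at 355 nm excitation and 520 nm emission; signal is fluorescence gain from T0 to T4 after four hours at room temperature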
ADAM10 confirm: confirmation of inhibitors of human ADAM10; shares compounds with ADAM10 inh; ADAM10 QFRET peptide cleavage, EDANS fluorescence; inhibition, % at 6.95 µM; 2,100 compounds, 1% hits; AID 743208;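 active = inhibition above about 20% chosen separately for each screening run, limit read from the data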;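 note: 0% = DMSO wells and 100% = marimastat wells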
ADAM17 counter: counter-screen for ADAM10 exosite inhibitors: inhibitors of human ADAM17; ADAM17 QFRET peptide cleavage, EDANS fluorescence; shares compounds with ADAM10 inh; inhibition, % at 6.95 µM; 2,100 compounds, 0.5% hits;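 active = mean triplicate inhibition above the solvent-only control wells' mean plus 3 SD, cut at about 12% in these data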;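 note: 0% = DMSO wells and 100% = marimastat wells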
An asterisk follows results filed as active; i = inactive; · = not tested or not shown.

SMILES	GC-A act	KLK7 zymogen act	ADAM10 inh	NPR2 activator	ADAM17 inh	KLK7 act conf	EDANS-DABCYL int	others
CCOC(=O)c1c(NS(=O)(=O)c2ccccc2)n(CCCOC)c2nc3ccccc3nc12	8	82*	i	9	i	66*	70*
C[C@@H]1CN([C@@H](C)CO)C(=O)CCCn2nncc2CO[C@H]1CN(C)C(=O)Oc1ccccc1	-1	0	-8	4	-3	·	·
O=c1ccc2cc(OC3O[C@H](CO)[C@@H](O)[C@H](O)[C@H]3O)c(O)cc2o1 (some centres undefined)	11	53*	i	0	i	59*	74*
CCOc1ccc(-c2cc(C)[n+](CCN3CCOCC3)c(-c3ccc(OCC)cc3)c2)cc1	3	25*	-374	4	-135	29*	28*
COC(=O)C1=C(c2cccc(OCc3ccccc3)c2)C[C@@H]2CC[C@H]1N2C(=O)NCc1ccc([N+](=O)[O-])cc1	-3	-1	26*	1	7	·	·	ADAM10 confirm=9;ADAM17 counter=2
CC12Nc3ccccc3C(=O)N1Cc1cnnn1-c1ccccc12 (centres undefined)	-2	12	i	-2	-169	·	·
Cc1nc(C)c(C(=O)NN=Cc2ccc(N(CCCl)CCCl)cc2)s1	4	3	-25	-2	-6	·	·
CN1CCN(c2ccc3c(c2)S(=O)(=O)c2ccccc2C3=O)CC1	3	20*	6	6	0	5	4.2*
COCCCn1c(N)c(C(=O)OCCOC)c2nc3ccccc3nc21	-1	84*	i	1	i	71*	78*
CC1(C)CC(=O)c2cc(OCC(=O)N3CCN(Cc4ccccc4)CC3)ccc2O1	7	-3	-258	2	-84	·	·
O=C1NC(=O)C(C2CCOC2=O)N1 (centres undefined)	2	0	1	0	3	·	·
COC(=O)C1=C(c2ccccc2OCc2ccccc2)C[C@@H]2CC[C@H]1N2C(=O)NCc1ccc(C(C)(C)C)cc1	3	0	25*	1	4	·	·	ADAM10 confirm=11;ADAM17 counter=3
COc1ccc(C2CC(c3c(O)n(CCc4ccccc4)c(=O)[nH]c3=O)=NN2)cc1OC (centres undefined)	4	0	1	-10	-1	·	·
CCCCCCC(C)(C)c1ccc([C@@H]2C[C@H](O)CC[C@H]2CCCO)c(O)c1	-3	0	27*	5	6	·	·	ADAM10 confirm=5;ADAM17 counter=1
O=C(NC1CCCCC1)N1Cc2ccccc2-n2nncc2C1	-1	0	-6	-1	-4	·	·
CCCCNC(=O)NC(C(N)=O)P(=O)(OCC)OCC (centres undefined)	0	0	-5	3	-3	·	·
CCCC/C(C)=C/[C@@H](NP(=O)(c1ccccc1)c1ccccc1)c1ccccc1	-16	0	20*	-22	9	·	·	ADAM10 confirm=7;ADAM17 counter=2
CCOc1ccccc1OCC(=O)Nc1ccc(Cl)cc1C(=O)c1ccccc1	-7	0	6	-7	6	·	·
COC(=O)C12CCc3c(ccc4cc(OC)ccc34)C1=CC(=O)C2 (centres undefined)	-1	93*	i	2	i	65*	79*
CCOC(=O)c1cc2c(cn1)[nH]c1ccccc12	2	20*	-293	-2	-72	-2	-5
CCN1CCN(C(=O)COc2ccc3c(c2)C(=O)CC2(CCN(C(C)=O)CC2)O3)CC1	0	36*	i	4	-361	82*	63*	EDANS interf=>70
O=C(COC(=O)c1cccc(O)c1)Nc1ccc(Cl)cc1C(=O)c1ccccc1	-8	1	23*	-5	8	·	·	ADAM10 confirm=7;ADAM17 counter=1
O=S(=O)(c1ccccc1)N1CCN2CCCC2C1 (centres undefined)	0	0	4	1	-2	·	·
COc1cc([C@H]2OC[C@H]3[C@@H]2CO[C@@H]3c2cc(OC)c(O[C@@H]3O[C@H](CO)[C@@H](O)[C@H](O)[C@H]3O)c(OC)c2)cc(OC)c1O[C@H]1O[C@@H](CO)[C@H](O)[C@@H](O)[C@@H]1O	-1	-1	-64	5	-14	·	·
NC(Cc1ccc(N(CCCl)CCCl)cc1)C(=O)O (centres undefined)	3	-1	-14	-3	0	·	·
SMILES	GC-A act	KLK7 zymogen act	ADAM10 inh	NPR2 activator	ADAM17 inh	KLK7 act conf	EDANS-DABCYL int	others
CCOC(=O)c1c(N)n(CCCOC(=O)c2ccco2)c2nc3ccccc3nc12	0	39*	i	-2	i	63*	64*
CN(C)CCN=Cc1c(O)n(CCC2=CCCCC2)c(=O)[nH]c1=O	1	27*	7	1	0	1	0
O=P(CCl)(Nc1ccccc1)C(Cl)(Cl)Cl (centres undefined)	2	0	2	1	-2	·	·
COCCn1c(O)c(/C=N/NC(=O)CSC(=S)N2CCCC2)c(=O)[nH]c1=S	0	0	-4	-1	1	·	·
CCCCNC(=O)c1c(N)n(CCCOC)c2nc3ccccc3nc12	18	-31	i	5	-422	·	·
Cc1ccc2c(c1)=NC(=O)/C(=C/c1c(O)[nH]c(=O)[nH]c1=O)C=2	-2	18*	-119	1	-50	46*	45*
COC(=O)C1=C(c2ccccc2OCc2ccccc2)C[C@@H]2CC[C@H]1N2C(=O)NCc1ccc(F)cc1	-8	0	12	-3	-1	·	·
Nc1c(C(=O)NCc2ccco2)c2nc3ccccc3nc2n1CCN1CCCCC1	4	63*	i	-2	-458	-57	-69
COc1ccc(Cn2c(N)c(C(=O)NCc3ccco3)c3nc4ccccc4nc32)cc1OC	25	-18	-444	21	-178	·	·
C[C@@H]1CN([C@@H](C)CO)C(=O)CCCn2nncc2CO[C@@H]1CN(C)C(=O)Oc1ccccc1	2	0	-1	1	3	·	·
CC1=Nc2ccccc2/C1=C/c1c(O)[nH]c(=O)[nH]c1=O	4	0	-10	-3	-3	·	·
O=c1[nH]c(=O)n(CCC2=CCCCC2)c(O)c1C=NCCCn1ccnc1	-2	0	10	2	-2	·	·
